Test results: PubChem BioAssay AID652183 (National Center for Advancing Translational Sciences (NCATS), 2013)
Results filed as inconclusive are left out. The source made the active and inactive calls. Calls follow the shape of the dose curve; as a rule, active = well fitted inhibition curve with a large enough effect; inconclusive = small, poorly fitted or top-dose-only effect; inactive = no such curve, though single readings can be large or run the other way.

experiment: qHTS Assay for Lipid Storage Modulators: Differentiation Assay against Probe and Analogs; conditions: 3T3-L1 adipocyte differentiation, BODIPY lipid imaging, 8 d; series mostly up to 20 µM
Text: Storing lipids as a reservoir for energy or the anabolism of elementary metabolites is a common feature of probably all cells and is conserved from bacteria to humans. The universal cellular lipid storage organelle is the so-called lipid storage droplet (LD). Although ubiquitous, LDs share a simple structure composed of a hydrophobic core that harbors the storage lipids, which is shielded by a droplet-specific phospholipid monolayer to which proteins are attached. The current model of LD biogenesis involves an incorporation of the lipid core into the membrane leaflets of the endoplasmic reticulum (ER) followed by a subsequent budding-like maturation of a LD, which ultimately pinches off. Once released, LD volume can increase by localized lipogenesis or fusion of existing droplets. Storage lipids are re-mobilized enzymatically by lipase activity. Lipase regulation in the adipocyte is heavily studied and involves multiple components including catecholamine signaling, the LD-associated proteins Perilipin and comparative gene identification-58 (CGI-58) and at least two lipases named hormone sensitive lipase (HSL) and adipocyte triglyceride lipase (ATGL). LD regulation outside of the adipocyte is poorly understood and only few components are known. However, there is an urgent need to learn more about ectopic fat depots as mislocalized storage of lipids, for example in the liver or muscle, is an eminent health problem associated with insulin resistance or the metabolic syndrome. We developed a laser-scanning cytometer assay to enable 1,536-well screening and combined the results of the small molecules screen with an RNAi database based on lipid storage. […] NIH Chemical Genomics Center [NCGC] MLPCN Grant: MH085686 Assay Submitter (PI): Mathias Beller, Max-Planck-Institut fur Biophysikalische Chemie
3T3L1 cells were obtained from ATCC (CL-173). Pre-adipocyte medium (PM-1), differentiation medium (DM-2) and after adipocyte medium (AM-1) were purchased from Zen-Bio (# PM-1-L1, DM-2-L1, AM-1-L1). 200 uL of PM-1containing 3,000 cells was dispensed into each well of a 96-well plate (Corning, #3340), and the assay plates were incubated at 37 °C, 95% humidity and 5% CO2 for 3-5 days. The differentiation of pre-adipocyte to adipocyte was induced by removing the pre-adipocyte medium and replacing with 200 uL of differentiation medium. 1 uL of compounds at different concentrations dissolved in differentiation medium were added to the assay plates, along with medium exchange for differentiation to test their effects on adipocyte differentiation. The final DMSO concentration was 0.5%.Triacsin C (Sigma-Aldrich T-4540), an inhibitor of long-chain fatty acyl CoA synthetase that blocks synthesis of triglycerides, was used as a positive control for lipid under-storage. After 3 days, differentiation medium was replaced with adipocyte maintenance medium and assay plates were incubated for 5 days. Aspirated the medium, then Cells were fixed using 4% of paraformaldehyde in PBS for 30 minutes at room temperature, washed 3 times with PBS buffer. Finally, the cells were stained using 200 uL of PBS containing BODIPY lipid dye 493/530 (1:2000 dilution, Molecular Probes), Hoechst 33342 (1:1000 dilution, Life Technologies, #H3570) and CellMask deep red dye (1:10,000 dilution, Life Technologies, #H32721) with Washer dispenser EL406(Biotek). Images were acquired using InCell 2000 (GE), number of cells, number of lipids, size of lipids and cells were analysis using GE Investigator software.

Row | SMILES | Potency
1 | O=C(NC1CCCc2c1cnn2-c1cccc(O)c1)c1ccccn1 (stereo not given) | 3160 nM (active)
2 | CC(C)Oc1ccc(CCNC(=O)c2cc3sccc3n2Cc2ccccc2)cc1OC(C)C | 3980 nM (active)
3 | CCOC(=O)C1CCN(C(=O)C2(NC(=O)Nc3ccccc3Cl)CCC2)CC1 | 2820 nM (active)
4 | CCOc1cc(F)c(CCNC(=O)c2cc3sccc3n2Cc2ccccc2)cc1OCC | inactive
5 | CCOc1ccc(CCNC(=O)c2cc3sccc3n2CCN2CCOCC2)cc1OCC | inactive
6 | CCOc1ccc(CCNC(=O)c2ccnn2Cc2cccc(C)c2)cc1OCC | 2820 nM (active)
7 | CCOC(=O)C1CCN(C(=O)C(C)(C)NC(=O)Nc2ccc(-c3ccccc3)cc2)CC1 | 1120 nM (active)
8 | CCn1c(C(=O)NCCc2ccc(OC)cc2)cc2sccc21 | 12600 nM (active)
9 | CCOc1cc(CCNC(=O)c2cc3sccc3n2Cc2ccccc2)cc(F)c1OCC | 2820 nM (active)
10 | CCOc1ccc(CCNC(=O)c2ccc3ccccc3n2)cc1OCC | inactive
